# Results taken from publication PMC5540273 (PLoS ONE, 2017).
# Tested on: T1, DMPK2
# T1 construct: gene CDC42BPG
# Conditions: concentration: 1 μM, replicates: in singlicate; n = 1
# 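Note: KINOMEscan kinase panel screen.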
row,Structure (SMILES),%Inh [%]
1,CCc1ccc(-c2ccc3c(c2)-c2nn(C)cc2S(=O)(=O)N3C)cc1,0
2,Nc1n[nH]c2ncc(-c3ccccc3)cc12 [SB-517081],0
3,Cc1nc(N(C)[C@H]2CN(C(=O)CC#N)CC[C@H]2C)c2cc[nH]c2n1,5
4,COc1ccc(-c2coc3ccc(-c4nnc(SCc5cccc(C#N)c5)o4)cc23)cc1,0
5,CCC(=O)c1c(-c2ccccc2)c2cc(Cl)ccc2c(=O)n1Cc1cc(S(C)(=O)=O)n(CCC(C)(C)O)n1,17
6,COc1cc2ncn(-c3cc(OCc4ccncc4)c(C(N)=O)s3)c2cc1OC [GSK336313],12
7,Nc1nccc2scc(-c3ccc4c(c3)CCN4C(=O)Cc3ccccc3)c12 [GSK2576924],22
8,COC(=O)c1c(-c2ccccc2)c2cc(Br)ccc2c(=O)n1Cc1ccc(S(C)(=O)=O)cc1,5
9,CCCC(=O)Nc1n[nH]c2ncc(-c3cccc4ccccc34)cc12 [SB-642057],4
10,O=C1NC(=O)C(c2ccccc2)=C1Nc1cccc(O)c1 [SB-390534],0
11,Cc1nn2c(=O)cc(N3CCOCC3)nc2n1Cc1cccc(Cl)c1Cl [GSK2342769],0
12,C[C@@H]1CC[C@H](C(=O)NC2CCCCC2)CN1c1cc(-c2ccc3c(N)n[nH]c3c2)nc(N)n1 [GSK2291363],23
13,Nc1ncnc2c1ncn2-c1cccc2ccccc12 [SKF-97184],0
14,COc1cc2ncn(-c3cc(OCc4ccncc4Br)c(C(N)=O)s3)c2cc1OC [GW854278],0
15,COc1cc2ncn(-c3cc(OCCCc4ccccc4)c(C(N)=O)s3)c2cc1OC [GSK205189],0
16,O=C(Nc1n[nH]c2nc(-c3ccccc3)c(Cl)cc12)C1CC1 [SB-734909],11
17,COc1ccc(-c2cc3c(C)nc(N)nc3n([C@H]3CC[C@H](OCCO)CC3)c2=O)cn1,0
18,CCC(=O)c1c(-c2ccccc2)c2cc(Cl)ccc2c(=O)n1Cc1ccc(C(=O)O)cc1,0
19,Cc1nnc(-c2ccc(C)c(-c3ccc(C(=O)O)cc3)c2)o1 [GW608005],0

row,Structure (SMILES),%Inh [%]
1,Cc1ccccc1COc1cc(-n2cnc3cc(Cl)ccc32)sc1C(N)=O [GW813349],2
2,Cc1ccc(Oc2ccc(Nc3ncnc4cc[nH]c34)cc2C)cn1,0
3,CCCNC(=O)Nc1ccc(Oc2ncnc3ccn(C)c23)cc1,0
4,COc1cc(Nc2nccc(N3CCC(NC(=O)C4COc5ccccc5O4)C3)n2)cc(OC)c1OC (stereo not shown) [GSK1379761],0
5,COc1cc2ncn(-c3cc(OCc4ccc(S(C)(=O)=O)cc4)c(C(N)=O)s3)c2cc1OC [GW869979],10
6,COc1cc(Nc2ccnc3ccc(C(F)(F)F)cc23)cc(OC)c1OC [GW577382],4
7,O=C(Nc1n[nH]c2cc(-c3ccccc3F)ccc12)C1CC1 [SB-733371],0
8,COC(=O)c1c(-c2ccccc2)c2cc(C)ccc2c(=O)n1Cc1ccccc1,0
9,FC(F)(F)c1ccc(-c2ncn(CCCN3CCOCC3)c2-c2ccncc2)cc1 [SB-217780],1
10,Cl.NS(=O)(=O)c1cccc(Nc2cc(-c3ccc(F)cc3)n[nH]2)c1 [GW824645],0
11,COc1cccc(C2=C(N(C)c3ccccc3)C(=O)NC2=O)c1 [SB-334865],0
12,Cn1c(=O)c(F)c(Nc2ccc(I)cc2F)c2c(=O)n(OC[C@H](O)CO)cnc21,20
13,Fc1cccc(CSc2nnc(-c3ccc4c(c3)CCO4)o2)c1,9
14,Nc1ncnc2c1ncn2-c1cccc(F)c1 [SKF-97560],14
15,COc1cc(OC)cc(-c2cc3cnc(N)nc3nc2NC(=O)NC(C)(C)C)c1,0
16,CCc1nc(-c2cccc(C)c2)c(-c2ccncc2)s1,79
17,COc1ccc(Nc2nccc(N3CCC(NS(=O)(=O)c4ccc(NC(C)=O)cc4)C3)n2)cc1 (stereo not shown) [GSK1379729],8
18,COc1ccc(-n2cnc3c(N)ncnc32)cc1 [SKF-97236],0
